This is one part of a sample in which hits are shown more often than they occur.
Shiga toxin inh – blocks Shiga toxin action in Vero cells | Vero cells, Shiga toxin protein synthesis inhibition reporter | actives 9.2% (n = 290,000) | inhibition, % at 38.7 µM; in the data active = inhibition mostly above about 28%, no sharp cut-off; inactive = mostly below about 43%; note: 0% is about no effect
Tb PYK inh – T. brucei pyruvate kinase inhibition; TbPYK enzyme, Kinase-Glo Plus ATP luminescence, 45 min; Potency, µM (titrated, usually from 76.8 µM), without a hit: at the top dose activity, negative = inhibition, actives largely listed as inhibitors; Q57TT1; actives 0.12% (n = 410,000); note: potency is the fitted concentration of half-maximal effect; % is set by controls: 0 for no effect and ±100 for the full control effect; nearly all actives have a fitted effect of over 50% in size
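TbPYK + substrate in 50 mM TEA pH 7.2, 100 mM KCl, 10 mM MgCl2, 0.05% BSA, 0.01% Tween-20; cpd pinned; ADP 130 uM final; 45 min RT; Kinase-Glo Plus 10 min; luminescence endpoint.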
CHX counter – counter-screen for Shiga toxin inhibitors: cycloheximide protein synthesis inhibition; cell reporter, cycloheximide protein synthesis inhibition counterscreen; max response, %; actives 12% (n = 300,000); in the data active = max response mostly above about 13%, no sharp cut-off; inactive = mostly below about 14%; note: read at 38.3 µM for the half of the compounds with a filed dose; 0% is about no effect
RE007 growth inh – less growth of the S. pombe RE007 Vpr strain | S. pombe RE007 Vpr strain, BacTiter-Glo ATP luminescence, 24 h | Potency, µM (top dose mostly 92.2 µM), for inactives: at the top dose activity change, negative = less growth, most hits filed as inhibitors | actives 0.21% (n = 360,000) | AID 651644; active = well fitted falling curve with a large enough effect; inconclusive = small, poorly fitted or top-dose-only effect; inactive = no such curve, though single readings can be large or run the other way; note: potency is the fitted concentration of half-maximal effect; % is set by controls: 0 for no effect and ±100 for the full control effect; nearly all actives have a fitted effect of over 50% in size
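Fission yeast RE007 carrying one integrated HIV-1 vpr copy, seeded at OD 0.01 in PMG+AL medium with 23 nL pinned compound. Grown 24 h at 30 degrees; viability read by BacTiter-Glo luminescence after 5 min.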
LmPK inhibitor – inhibitors of Leishmania mexicana pyruvate kinase. Q27686. purified LmPK, Kinase-Glo ATP luminescence, 1 h. Potency, µM (titrated, usually from 57.5 µM), inactives show at the highest dose activity change, negative = inhibition, most hits filed as inhibitors. actives 0.37% (n = 290,000). AID 1721; note: potency is the fitted concentration of half-maximal effect; % is set by controls: 0 for no effect and ±100 for the full control effect
Target sequence (Q27686 whole entry, looked up): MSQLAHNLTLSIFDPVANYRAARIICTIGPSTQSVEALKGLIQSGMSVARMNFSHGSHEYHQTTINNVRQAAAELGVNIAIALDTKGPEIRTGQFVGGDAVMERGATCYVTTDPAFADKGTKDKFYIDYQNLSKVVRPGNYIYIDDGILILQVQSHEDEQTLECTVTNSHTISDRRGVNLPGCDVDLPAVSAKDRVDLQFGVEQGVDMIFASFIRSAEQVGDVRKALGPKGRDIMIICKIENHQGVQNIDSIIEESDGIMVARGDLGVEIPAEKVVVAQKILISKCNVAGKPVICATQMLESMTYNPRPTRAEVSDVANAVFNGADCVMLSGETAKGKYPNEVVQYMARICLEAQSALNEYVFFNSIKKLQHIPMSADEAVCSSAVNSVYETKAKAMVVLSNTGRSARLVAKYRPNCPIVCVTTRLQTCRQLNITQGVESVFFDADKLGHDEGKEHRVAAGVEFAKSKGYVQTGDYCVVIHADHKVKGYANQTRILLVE
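Screened at intermediate enzyme activity to detect both inhibitors and activators: LmPK at 0.1 nM, with a 0.5 nM enzyme column as activation reference. PEP 0.5 mM, ADP 0.1 mM; ATP detected by luminescence after 1 h.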
Giardia FBPA inh – blocks Giardia fructose-bisphosphate aldolase activity; A8B2U2; purified Giardia FBPA; Potency, µM (titrated, usually from 59.6 µM), for inactives: top-dose activity, negative = inhibition, hits mostly inhibitors; actives 0.71% (n = 290,000); AID 2451; note: potency is the fitted concentration of half-maximal effect; % is set by controls: 0 for no effect and ±100 for the full control effect; nearly all actives have a fitted effect of over 55% in size
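Giardia FBPA (40 nM reagent) was preincubated 10 min at RT with compound (up to 57.5 uM final), then substrate plus GAPDH/TPI/NAD/arsenate coupling system with diaphorase/resazurin was added; resorufin fluorescence (525/598 nm) was read after 20 min.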
An asterisk follows results filed as active; ? = inconclusive; nt = not tested or not shown; + = active, no number; ! = not confirmed by another sample; [ ] = dose if it differs, or a comment. Unless noted, calls come from the whole dose curve; as a rule, active = well fitted curve in the direction sought with a large enough effect; inconclusive = small, poorly fitted or top-dose-only effect, or another doubt; inactive = no such curve, though single readings can be large; an effect the other way counts as inactive or inconclusive.

SMILES | Shiga toxin inh | Tb PYK inh | CHX counter | RE007 growth inh | LmPK inhibitor | Giardia FBPA inh
O=C(Nc1nc2ccccc2[nH]1)c1cccc(Cl)c1 | 91* | -1% | 44* | 14% | -7% | 3%
Cc1cccc(NC(=O)c2ccc(C(=O)Nc3cccc(C)c3C)cc2)c1C | nt | 2% | nt | nt | nt | nt
CC(=O)c1ccc(N2C(=O)CC(N3CCN(S(=O)(=O)c4cc(C)ccc4C)CC3)C2=O)cc1 (stereo unspecified) | nt | -4% | nt | -4% | nt | nt
Cc1cc(C)n(C(=O)CNC(=O)c2ccc(C(C)(C)C)cc2)n1 | 24 | 4% | 34* | 12% | 2% | -2%
Clc1ccc(Nc2nc(C3CC3)cs2)cc1 | 102* | -5% | 56* | -27% | 5% | -9%
CN(C(=O)c1cc(COc2ccc(F)c(F)c2)on1)C1CCOC1 (stereo unspecified) | 33 | -4% | 31* | 6% | 1% | nt
CCCCc1ccc(NC(=S)N2CCN(C(=O)OCC)CC2)cc1 | 21 | -10% | -1 | 0% | -2% | 7%
CCN(CC)CCn1c(NCc2cc(OC)ccc2OC)nc2ccccc21 | 11 | -12% | 9 | -16% | -2% | -29%
CC(=O)c1ccc(N2CCN(c3ncnc4c3c(-c3ccccc3)cn4-c3cccc(C)c3)CC2)cc1 | nt | 5% | nt | nt | nt | nt
O=C(CSc1nnc(SCc2cccc3ccccc23)s1)c1ccc2c(c1)OCO2 | -7 | -15% | 14* | 9% | 5% | 6%
Fc1ccc(-n2nnnc2-c2cnc(-c3cccs3)nc2C(F)(F)F)cc1 | 19 | -5% | -2 | 1% | -6% | -11%
C/C(=N\NC(=O)CNC(=O)c1cccc(F)c1)c1ccc2ccccc2c1 | -10 | -2% | -4 | 0% | 0% | nt
CCOc1ccccc1Nc1nc(-c2cccnc2)cs1 | -3 | -11% | -1 | -3% | 2% | 16%
c1ccc(C2=Nc3ccccc3OC2)cc1 | 43 | -3% | 21* | ? | ? | -9%
O=C(CC(=O)Nc1ccccc1[N+](=O)[O-])Nc1ccccc1[N+](=O)[O-] | -12 | 4% | -1 | -17% | -1% | 6%
O=C1C2C(c3cccc(/C=C/c4ccccc4)c3)CC=CC2C(c2ccc(C(F)(F)F)cc2)N1Cc1ccccc1 (stereo unspecified) | 54*! | 2% | 17 | 18% | 3% | 1%
CCCCCc1c(O)c2ccccc2[nH]c1=O | -12 | -25% | 4 | -19% | -4% | -12%
O=S(=O)(Nc1nc(-c2sccc2Cl)cs1)c1cc(Cl)ccc1Cl | -4 | 2% | -2 | -5% | 3% | 6%
CC1CCc2sc(C(=O)NC(C)C3CCCO3)cc2C1 (stereo unspecified) | 88* | -7% | 40* | 12% | -9% | nt
O=C(Nc1ccc2nn(-c3ccccc3)nc2c1)c1cccnc1 | 43 | -11% | 22* | -25% | -2% | -3%
Cc1cccc(NC(=O)Cn2c(=O)n(Cc3ccc4c(c3)OCO4)c(=O)c3ccccc32)c1 | nt | 1% | nt | nt | nt | nt
CN(C)S(=O)(=O)Nc1ccc(Cc2ccncc2)cc1 | nt | -2% | nt | -9% | nt | nt
N=C1SCC(=O)N1c1ncc(Cc2ccc(F)cc2)s1 | -5 | -1% | -2 | 28µM* | 0% | -23%
COc1cc2[nH]c3c(=O)n4c(nc3c2cc1OC)SCCC4 | 31* | -4% | 25* | 7% | -1% | -9%
COC(=O)c1nccnc1N | nt | 4% | nt | -2% | nt | nt
SMILES | Shiga toxin inh | Tb PYK inh | CHX counter | RE007 growth inh | LmPK inhibitor | Giardia FBPA inh
CC[C@@H]1[C@H]2CCCC(=O)N3CC[C@@H](C[C@@H]1OC(=O)Nc1ccccc1)[C@@H]23 | -15 | -13% | 1 | -14% | -4% | -2%
O=C(O)c1cccc(N2CCCC2=O)c1 | -11 | -1% | 5 | 0% | 5% | 1%
COc1ccc(C2CC(c3ccc(OC)cc3OC(C)=O)=NN2C(=O)c2ccccc2)cc1 (stereo unspecified) | 37 | 2% | 14* | 20% | 1% | 2%
CCCCc1ccc(NC(=S)N2CCN(C)CC2)cc1 | 25 | -2% | 20* | -10% | -1% | 1%
COc1ccccc1-c1ccc(SCc2ccccc2F)nn1 | 66* | 1% | 29* | -2% | 6% | -10%
Cc1cccc(NC(=S)N/N=C/c2cccc(O)c2)c1C | 23 | -6% | 19* | 7% | 3% | -6%
COc1cccc(OCC(=O)O/N=C(\N)c2ccncc2)c1 | 59* | 0% | 28* | 31% | 1% | 4%
CC(=O)Nc1ccc(C(=O)NNC(=O)c2cccs2)cc1 | -12 | 1% | 8 | -17% | -1% | 5%
O=C(Nc1nc2ccc(F)cc2s1)C1CCCO1 (stereo unspecified) | 94* | -2% | 26* | -28% | -16% | nt
CN(C)c1cccc(/C=C(\C#N)c2ccccc2)c1 | 77* | 2% | 42* | nt | -10% | 3%
O=C(Cn1c(=O)oc2ccccc21)c1ccccc1 | 17 | -10% | -2 | -2% | -3% | -1%
Cc1cccc(-c2nnc(SCc3cc(=O)c4cccc(Cl)c4[nH]3)n2C)c1 | nt | -6% | nt | nt | nt | nt
CNC(=O)c1cc2ccc(OC)cc2oc1=O | 15 | 3% | 12* | -25% | -3% | -2%
COCC(=O)n1nc(-c2ccccc2)nc1NCc1ccccc1 | 63 | -2% | 25* | 7% | 3% | -3%
O=C(NN=C1CCCC1)c1ccccc1OCc1ccc(Cl)cc1 | 54 | 6% | 23 | 9% | 15% | -1%
CC(=O)c1ccc(NC(=O)Cc2cccs2)cc1 | nt | 1% | 28* | 6% | -1% | 9%
O=C1NC(=O)/C(=C\c2ccc(OCc3ccccc3)cc2)S1 | 5 | 0% | 9 | 24% | -8% | -21%
Cn1cc(Br)c(C(=O)NNC(=O)c2ccc(Br)cc2)n1 | + | -5% | 35* | 10% | -1% | 0%
Cc1[nH]c2c(Br)cccc2c1[C@H]1[C@@H](CC#N)C1(C)C | 63* | -1% | 42* | -21% | 4% | -16%
Cc1cc(O)cc(O)c1/C=N/NC(=O)c1ccc2c(c1)OCCO2 | nt | 5% | nt | -4% | nt | nt
Cc1ccccc1CN1CCCN(CC(=O)Nc2ccc3c(c2)OCCO3)S1(=O)=O | nt | 4% | nt | nt | nt | nt
CC(=O)N/N=C(\C)c1cccc(NC(=O)c2cccs2)c1 | -2 | 3% | 1 | -7% | 2% | -2%

Screening data deposited in PubChem BioAssay by National Center for Advancing Translational Sciences (NCATS).
